Publication PMC7862700, “An all-to-all approach to the identification of sequence-specific readers for epigenetic DNA modifications on cytosine”

Columns and labels:
Test in all cases: DAPPL (digital affinity profiling via proximity ligation, sequencing); 10 mM Tris-HCl pH 7.5, 50 mM NaCl, 1 mM DTT, 4% glycerol, room temperature, 30 min; GST-TFs on glutathione beads, 16-mer random dsDNA library, 0.1% formaldehyde crosslink after washing; high values mean tight binding
FLI1 = molecular target: T1, FLI1 (Homo sapiens, UniProt Q01543 1-452); details: protein: recombinant; tags: N-terminal GST; dsDNA, one strand shown
T1 sequence: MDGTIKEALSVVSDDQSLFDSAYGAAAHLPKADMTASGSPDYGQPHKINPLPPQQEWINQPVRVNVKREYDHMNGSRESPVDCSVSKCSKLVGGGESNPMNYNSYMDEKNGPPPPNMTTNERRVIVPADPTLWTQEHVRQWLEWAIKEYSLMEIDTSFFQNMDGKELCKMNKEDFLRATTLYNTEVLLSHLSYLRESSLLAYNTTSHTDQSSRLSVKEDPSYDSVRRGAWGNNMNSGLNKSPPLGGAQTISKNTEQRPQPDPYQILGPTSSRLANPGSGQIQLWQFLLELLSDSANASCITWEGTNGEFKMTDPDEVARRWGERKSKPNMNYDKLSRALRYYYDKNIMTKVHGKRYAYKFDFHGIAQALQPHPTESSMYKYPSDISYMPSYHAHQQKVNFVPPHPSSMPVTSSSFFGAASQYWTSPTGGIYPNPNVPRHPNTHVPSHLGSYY
How it was run: (§1)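 Pools of DNA-barcoded human transcription factors, expressed in yeast as GST fusions on glutathione beads and combined with a tag-only sample, were incubated with 200 nmole of a 16-mer random double-stranded DNA library. Incubation took 30 min at room temperature in Tris/NaCl/DTT/glycerol buffer and was followed by washing, 0.1% formaldehyde crosslinking, proximity ligation (BsaI/T4 ligase, 1 h, 37 °C), PCR amplification and sequencing on an Illumina NextSeq500. Binding signal is the ratio of a hexamer's read frequency for a factor to its frequency for the tag-only sample.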

ELK1 = molecular target: T2, ELK1 (Homo sapiens, UniProt P19419 1-428); details: protein: recombinant; tags: N-terminal GST; dsDNA, one strand shown
T2 sequence: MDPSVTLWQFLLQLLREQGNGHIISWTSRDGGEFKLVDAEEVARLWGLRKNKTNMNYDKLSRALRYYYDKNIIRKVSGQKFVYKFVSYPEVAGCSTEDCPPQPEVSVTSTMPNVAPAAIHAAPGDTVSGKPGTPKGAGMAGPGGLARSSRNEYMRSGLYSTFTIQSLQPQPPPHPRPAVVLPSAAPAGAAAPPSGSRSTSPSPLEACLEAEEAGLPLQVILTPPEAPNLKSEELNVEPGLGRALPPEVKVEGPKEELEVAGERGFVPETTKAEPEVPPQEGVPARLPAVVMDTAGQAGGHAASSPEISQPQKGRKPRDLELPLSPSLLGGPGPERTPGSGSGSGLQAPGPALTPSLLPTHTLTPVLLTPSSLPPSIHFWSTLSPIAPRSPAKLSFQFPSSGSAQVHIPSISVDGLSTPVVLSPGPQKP
How it was run: as §1

GABPA = molecular target: T3, GABPA (Homo sapiens, UniProt Q06546 1-454); details: protein: recombinant; tags: N-terminal GST; dsDNA, one strand shown
T3 sequence: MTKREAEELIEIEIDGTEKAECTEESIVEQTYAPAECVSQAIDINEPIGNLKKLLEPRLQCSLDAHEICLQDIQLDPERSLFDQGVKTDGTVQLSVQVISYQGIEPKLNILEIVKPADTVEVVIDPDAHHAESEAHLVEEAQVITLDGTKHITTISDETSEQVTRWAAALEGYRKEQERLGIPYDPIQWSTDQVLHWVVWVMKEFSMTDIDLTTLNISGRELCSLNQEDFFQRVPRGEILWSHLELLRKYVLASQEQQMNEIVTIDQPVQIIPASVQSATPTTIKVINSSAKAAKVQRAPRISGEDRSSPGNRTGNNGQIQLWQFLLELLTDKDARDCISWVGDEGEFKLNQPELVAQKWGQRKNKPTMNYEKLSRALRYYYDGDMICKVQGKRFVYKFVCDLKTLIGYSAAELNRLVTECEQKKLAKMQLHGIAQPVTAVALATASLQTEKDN
How it was run: as §1

ERG = molecular target: T4, ERG (Homo sapiens, UniProt P11308 1-479); details: protein: recombinant; tags: N-terminal GST; dsDNA, one strand shown
T4 sequence: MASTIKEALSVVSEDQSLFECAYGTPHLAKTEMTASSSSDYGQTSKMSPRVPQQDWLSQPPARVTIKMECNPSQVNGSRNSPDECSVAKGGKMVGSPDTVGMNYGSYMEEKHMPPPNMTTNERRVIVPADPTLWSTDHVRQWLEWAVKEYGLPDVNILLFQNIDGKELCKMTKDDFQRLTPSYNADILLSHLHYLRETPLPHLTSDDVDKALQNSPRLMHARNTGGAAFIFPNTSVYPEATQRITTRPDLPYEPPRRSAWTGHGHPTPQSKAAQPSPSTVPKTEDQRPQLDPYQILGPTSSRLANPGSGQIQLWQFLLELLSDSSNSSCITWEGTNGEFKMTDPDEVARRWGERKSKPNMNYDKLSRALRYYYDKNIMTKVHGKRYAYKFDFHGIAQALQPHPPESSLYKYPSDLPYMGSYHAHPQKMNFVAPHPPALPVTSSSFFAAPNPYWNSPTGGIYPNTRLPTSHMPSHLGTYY
How it was run: as §1

ELF1 = ELF1 (Homo sapiens, UniProt P32519 1-619); details: protein: recombinant; tags: N-terminal GST; dsDNA, one strand shown
Chain of ELF1 (P32519 whole entry): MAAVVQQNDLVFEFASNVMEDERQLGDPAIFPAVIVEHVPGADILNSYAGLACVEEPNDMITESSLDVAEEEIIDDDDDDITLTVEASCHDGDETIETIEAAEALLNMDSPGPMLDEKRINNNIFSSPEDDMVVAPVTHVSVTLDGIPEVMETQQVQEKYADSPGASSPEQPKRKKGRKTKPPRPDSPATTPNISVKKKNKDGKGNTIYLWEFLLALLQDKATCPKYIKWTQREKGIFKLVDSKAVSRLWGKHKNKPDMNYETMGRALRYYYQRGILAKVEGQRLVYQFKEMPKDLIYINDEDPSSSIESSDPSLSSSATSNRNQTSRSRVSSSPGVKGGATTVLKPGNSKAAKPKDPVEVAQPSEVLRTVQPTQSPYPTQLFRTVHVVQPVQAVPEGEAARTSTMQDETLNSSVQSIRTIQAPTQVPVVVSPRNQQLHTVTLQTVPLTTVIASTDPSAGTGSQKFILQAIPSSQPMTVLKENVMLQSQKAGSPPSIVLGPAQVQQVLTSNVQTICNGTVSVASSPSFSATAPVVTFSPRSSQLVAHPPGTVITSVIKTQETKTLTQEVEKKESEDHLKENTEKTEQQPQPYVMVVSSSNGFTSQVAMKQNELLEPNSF
How it was run: as §1

EHF = molecular target: T5, EHF (Homo sapiens, UniProt Q9NZC4 1-300); details: protein: recombinant; tags: N-terminal GST; dsDNA, one strand shown
T5 sequence: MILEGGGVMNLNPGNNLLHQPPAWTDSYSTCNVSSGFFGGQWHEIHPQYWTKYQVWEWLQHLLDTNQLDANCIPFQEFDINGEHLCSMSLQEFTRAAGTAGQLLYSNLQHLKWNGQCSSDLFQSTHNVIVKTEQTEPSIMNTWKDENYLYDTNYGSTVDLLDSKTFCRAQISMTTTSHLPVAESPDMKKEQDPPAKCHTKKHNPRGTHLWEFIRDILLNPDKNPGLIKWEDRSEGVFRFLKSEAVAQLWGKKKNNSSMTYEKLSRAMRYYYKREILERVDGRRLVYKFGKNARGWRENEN
How it was run: as §1

SPI1 = SPI1 (Homo sapiens, UniProt P17947 1-270); details: protein: recombinant; tags: N-terminal GST; dsDNA, one strand shown
How it was run: as §1

SPIB = SPIB (Homo sapiens, UniProt Q01892 1-262); details: protein: recombinant; tags: N-terminal GST; dsDNA, one strand shown
Chain of SPIB (Q01892 whole entry): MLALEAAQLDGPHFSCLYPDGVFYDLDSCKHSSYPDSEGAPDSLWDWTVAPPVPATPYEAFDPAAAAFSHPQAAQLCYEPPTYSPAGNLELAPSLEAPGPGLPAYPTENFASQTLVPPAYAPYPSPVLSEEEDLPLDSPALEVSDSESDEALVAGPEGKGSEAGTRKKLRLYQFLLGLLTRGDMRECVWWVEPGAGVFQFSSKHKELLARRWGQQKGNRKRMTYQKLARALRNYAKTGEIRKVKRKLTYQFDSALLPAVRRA
How it was run: as §1

ELK3 = molecular target: T6, ELK3 (Homo sapiens, UniProt P41970 1-407); details: protein: recombinant; tags: N-terminal GST; dsDNA, one strand shown
T6 sequence: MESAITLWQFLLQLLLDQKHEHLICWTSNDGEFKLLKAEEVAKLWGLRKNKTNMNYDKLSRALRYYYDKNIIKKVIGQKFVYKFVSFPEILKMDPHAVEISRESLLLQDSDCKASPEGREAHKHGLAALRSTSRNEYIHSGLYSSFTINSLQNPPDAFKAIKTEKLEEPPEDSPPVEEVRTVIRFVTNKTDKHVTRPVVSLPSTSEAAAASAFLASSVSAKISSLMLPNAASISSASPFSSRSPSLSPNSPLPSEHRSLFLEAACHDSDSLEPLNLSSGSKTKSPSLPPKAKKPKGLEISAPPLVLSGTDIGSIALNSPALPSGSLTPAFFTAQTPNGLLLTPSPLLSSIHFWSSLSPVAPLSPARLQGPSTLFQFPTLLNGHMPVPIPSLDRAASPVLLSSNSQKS
How it was run: as §1

FEV = molecular target: T7, FEV (Homo sapiens, UniProt Q99581 1-238); details: protein: recombinant; tags: N-terminal GST; dsDNA, one strand shown
T7 sequence: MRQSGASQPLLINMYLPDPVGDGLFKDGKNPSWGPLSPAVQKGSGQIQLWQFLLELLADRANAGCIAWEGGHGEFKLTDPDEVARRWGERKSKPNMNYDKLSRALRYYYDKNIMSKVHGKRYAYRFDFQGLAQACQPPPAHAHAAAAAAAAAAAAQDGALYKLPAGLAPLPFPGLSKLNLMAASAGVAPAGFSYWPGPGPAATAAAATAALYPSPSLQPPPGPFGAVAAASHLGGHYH
How it was run: as §1

ETV5 = ETV5 (Homo sapiens, UniProt P41161 1-510); details: protein: recombinant; tags: N-terminal GST; dsDNA, one strand shown
Chain of ETV5 (P41161 whole entry): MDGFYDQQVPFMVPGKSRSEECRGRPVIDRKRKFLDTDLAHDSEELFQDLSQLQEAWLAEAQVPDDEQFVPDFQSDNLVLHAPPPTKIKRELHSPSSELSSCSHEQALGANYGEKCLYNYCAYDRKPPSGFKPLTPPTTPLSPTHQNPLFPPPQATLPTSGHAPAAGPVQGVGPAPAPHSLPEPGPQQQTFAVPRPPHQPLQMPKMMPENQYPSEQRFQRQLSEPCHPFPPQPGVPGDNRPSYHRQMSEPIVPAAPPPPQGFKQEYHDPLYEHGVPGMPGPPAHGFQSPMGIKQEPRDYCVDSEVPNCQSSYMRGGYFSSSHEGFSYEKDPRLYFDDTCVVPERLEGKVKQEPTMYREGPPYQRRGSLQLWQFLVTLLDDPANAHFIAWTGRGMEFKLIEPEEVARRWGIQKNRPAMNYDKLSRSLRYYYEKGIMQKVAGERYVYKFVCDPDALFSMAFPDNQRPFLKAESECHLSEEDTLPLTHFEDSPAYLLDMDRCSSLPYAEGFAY
How it was run: as §1

HSF1 = HSF1 (Homo sapiens, UniProt Q00613 1-529); details: protein: recombinant; tags: N-terminal GST; chain copies: 3; dsDNA, one strand shown
Chain of HSF1 (Q00613 whole entry): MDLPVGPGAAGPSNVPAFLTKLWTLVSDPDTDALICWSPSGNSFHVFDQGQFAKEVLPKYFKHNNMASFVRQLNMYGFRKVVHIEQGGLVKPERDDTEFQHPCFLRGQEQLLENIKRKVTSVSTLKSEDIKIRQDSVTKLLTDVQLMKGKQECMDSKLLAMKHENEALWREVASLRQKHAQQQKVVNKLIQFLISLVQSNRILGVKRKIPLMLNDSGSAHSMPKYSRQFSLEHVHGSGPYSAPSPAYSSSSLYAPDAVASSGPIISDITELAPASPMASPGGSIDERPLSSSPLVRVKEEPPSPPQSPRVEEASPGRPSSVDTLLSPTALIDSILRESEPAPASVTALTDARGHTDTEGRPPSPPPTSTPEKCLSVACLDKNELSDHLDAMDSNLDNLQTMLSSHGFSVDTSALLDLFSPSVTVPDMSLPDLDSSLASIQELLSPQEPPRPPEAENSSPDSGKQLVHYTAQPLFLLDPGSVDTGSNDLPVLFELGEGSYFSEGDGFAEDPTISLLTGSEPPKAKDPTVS
How it was run: as §1

SPIC = molecular target: T8, SPIC (Homo sapiens, UniProt Q8N5J4 1-248); details: protein: recombinant; tags: N-terminal GST; dsDNA, one strand shown
T8 sequence: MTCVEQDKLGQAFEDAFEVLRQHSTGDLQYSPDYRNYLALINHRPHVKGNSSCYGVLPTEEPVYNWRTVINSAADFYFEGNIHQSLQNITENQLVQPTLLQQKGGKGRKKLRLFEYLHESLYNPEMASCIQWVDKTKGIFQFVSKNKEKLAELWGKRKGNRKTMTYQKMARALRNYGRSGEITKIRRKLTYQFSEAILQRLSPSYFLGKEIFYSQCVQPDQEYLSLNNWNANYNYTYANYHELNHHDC
How it was run: as §1

ELF4 = ELF4 (Homo sapiens, UniProt Q99607 1-663); details: protein: recombinant; tags: N-terminal GST; dsDNA, one strand shown
Chain of ELF4 (Q99607 whole entry): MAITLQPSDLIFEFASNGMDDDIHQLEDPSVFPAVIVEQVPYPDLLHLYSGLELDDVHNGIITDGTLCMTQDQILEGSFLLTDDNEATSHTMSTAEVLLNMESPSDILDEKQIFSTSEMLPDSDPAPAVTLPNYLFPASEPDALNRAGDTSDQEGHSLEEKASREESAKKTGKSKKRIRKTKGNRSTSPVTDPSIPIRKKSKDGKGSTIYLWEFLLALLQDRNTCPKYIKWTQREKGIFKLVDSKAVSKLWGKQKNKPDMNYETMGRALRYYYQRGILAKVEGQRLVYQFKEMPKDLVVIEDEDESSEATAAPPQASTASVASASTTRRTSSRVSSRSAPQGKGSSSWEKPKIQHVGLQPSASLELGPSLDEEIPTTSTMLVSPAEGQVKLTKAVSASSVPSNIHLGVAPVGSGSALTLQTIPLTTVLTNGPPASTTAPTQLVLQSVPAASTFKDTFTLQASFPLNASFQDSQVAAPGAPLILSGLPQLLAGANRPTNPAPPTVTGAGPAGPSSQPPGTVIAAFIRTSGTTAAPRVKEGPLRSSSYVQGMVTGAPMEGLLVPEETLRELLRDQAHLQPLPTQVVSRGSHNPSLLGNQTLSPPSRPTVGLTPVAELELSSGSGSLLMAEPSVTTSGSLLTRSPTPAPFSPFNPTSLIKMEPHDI
How it was run: as §1

ELK4 = molecular target: T9, ELK4 (Homo sapiens, UniProt P28324-2 1-405); details: protein: recombinant; tags: N-terminal GST; dsDNA, one strand shown
T9 sequence: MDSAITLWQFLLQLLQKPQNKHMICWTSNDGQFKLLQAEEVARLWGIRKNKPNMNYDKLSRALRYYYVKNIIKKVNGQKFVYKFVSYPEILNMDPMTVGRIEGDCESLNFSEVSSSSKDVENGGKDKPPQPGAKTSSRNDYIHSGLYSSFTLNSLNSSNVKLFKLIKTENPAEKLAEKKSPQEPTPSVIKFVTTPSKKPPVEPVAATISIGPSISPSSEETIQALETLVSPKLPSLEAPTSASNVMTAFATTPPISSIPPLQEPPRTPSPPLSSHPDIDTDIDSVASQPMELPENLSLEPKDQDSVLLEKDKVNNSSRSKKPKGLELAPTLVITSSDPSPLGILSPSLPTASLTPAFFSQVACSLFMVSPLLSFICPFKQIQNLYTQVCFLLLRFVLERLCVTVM
How it was run: as §1

ETV2 = molecular target: T10, ETV2 (Homo sapiens, UniProt O00321 1-342); details: protein: recombinant; tags: N-terminal GST; dsDNA, one strand shown
T10 sequence: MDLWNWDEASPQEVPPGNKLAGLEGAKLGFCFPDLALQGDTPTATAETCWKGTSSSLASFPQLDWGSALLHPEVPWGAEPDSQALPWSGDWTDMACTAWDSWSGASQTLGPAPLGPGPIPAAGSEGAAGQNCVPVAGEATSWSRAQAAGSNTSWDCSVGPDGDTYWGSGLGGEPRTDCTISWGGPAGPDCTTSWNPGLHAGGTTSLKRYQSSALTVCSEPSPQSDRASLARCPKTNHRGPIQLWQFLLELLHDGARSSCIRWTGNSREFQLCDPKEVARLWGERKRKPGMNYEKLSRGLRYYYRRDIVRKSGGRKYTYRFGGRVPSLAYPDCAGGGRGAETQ
How it was run: as §1

ELF3 = molecular target: T11, ELF3 (Homo sapiens, UniProt P78545 1-371); details: protein: recombinant; tags: N-terminal GST; dsDNA, one strand shown
T11 sequence: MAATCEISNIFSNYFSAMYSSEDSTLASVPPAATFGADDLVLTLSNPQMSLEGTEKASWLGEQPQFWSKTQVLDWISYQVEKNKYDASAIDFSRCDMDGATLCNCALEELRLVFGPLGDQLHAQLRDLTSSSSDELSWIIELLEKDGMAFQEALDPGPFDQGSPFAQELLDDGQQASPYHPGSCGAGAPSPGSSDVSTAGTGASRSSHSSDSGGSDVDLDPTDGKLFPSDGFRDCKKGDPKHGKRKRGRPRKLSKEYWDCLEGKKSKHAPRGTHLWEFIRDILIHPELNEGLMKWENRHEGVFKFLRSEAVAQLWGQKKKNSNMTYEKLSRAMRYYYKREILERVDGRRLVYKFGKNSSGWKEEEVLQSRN
How it was run: as §1

CRX = CRX (Homo sapiens, UniProt O43186 1-299); details: protein: recombinant; tags: N-terminal GST; dsDNA, one strand shown
Chain of CRX (O43186 whole entry): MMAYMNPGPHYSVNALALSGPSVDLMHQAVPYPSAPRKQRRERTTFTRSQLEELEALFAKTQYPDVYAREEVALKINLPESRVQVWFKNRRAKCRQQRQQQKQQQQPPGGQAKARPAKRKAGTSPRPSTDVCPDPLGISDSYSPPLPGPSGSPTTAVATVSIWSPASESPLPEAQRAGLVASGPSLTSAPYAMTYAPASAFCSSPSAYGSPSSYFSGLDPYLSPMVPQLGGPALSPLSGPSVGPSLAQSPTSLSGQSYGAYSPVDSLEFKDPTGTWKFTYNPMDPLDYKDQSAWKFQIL
How it was run: as §1

ETV1 = ETV1 (Homo sapiens, UniProt P50549 1-477); details: protein: recombinant; tags: N-terminal GST; dsDNA, one strand shown
Chain of ETV1 (P50549 whole entry): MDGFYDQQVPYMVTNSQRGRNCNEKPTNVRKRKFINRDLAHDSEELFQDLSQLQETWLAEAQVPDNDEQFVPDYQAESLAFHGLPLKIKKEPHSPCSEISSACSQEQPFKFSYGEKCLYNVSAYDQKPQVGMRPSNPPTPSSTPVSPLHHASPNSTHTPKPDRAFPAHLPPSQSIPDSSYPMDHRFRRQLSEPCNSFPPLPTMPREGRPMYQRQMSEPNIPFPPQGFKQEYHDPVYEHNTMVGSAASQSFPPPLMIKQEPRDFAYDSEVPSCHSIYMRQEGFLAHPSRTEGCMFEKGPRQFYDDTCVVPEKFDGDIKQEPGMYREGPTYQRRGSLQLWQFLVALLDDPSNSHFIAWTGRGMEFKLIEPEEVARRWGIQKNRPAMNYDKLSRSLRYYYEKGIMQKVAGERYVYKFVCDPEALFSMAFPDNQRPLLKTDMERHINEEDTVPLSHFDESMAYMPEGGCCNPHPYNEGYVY
How it was run: as §1

In the case of TCTAGT, the binding signal (FLI1) is reported as 1.05 fold enrichment (6-mer frequency, TF over GST control), the binding signal (ELK1) is reported as 1.12 fold enrichment (6-mer frequency, TF over GST control) and the binding signal (GABPA) is reported as 1.17 fold enrichment (6-mer frequency, TF over GST control). The binding signal (ERG) was 1.1 fold enrichment (6-mer frequency, TF over GST control), the binding signal (ELF1) was 1.12 fold enrichment (6-mer frequency, TF over GST control) and the binding signal (EHF) was 1.08 fold enrichment (6-mer frequency, TF over GST control). The binding signal (SPI1) was 1.03 fold enrichment (6-mer frequency, TF over GST control), the binding signal (SPIB) was 1.08 fold enrichment (6-mer frequency, TF over GST control) and the binding signal (ELK3) was 1.05 fold enrichment (6-mer frequency, TF over GST control). The binding signal (FEV) was 1.03 fold enrichment (6-mer frequency, TF over GST control), the binding signal (ETV5) was 1.06 fold enrichment (6-mer frequency, TF over GST control) and the binding signal (HSF1) was 2.32 fold enrichment (6-mer frequency, TF over GST control). The binding signal (SPIC) was 1.18 fold enrichment (6-mer frequency, TF over GST control), the binding signal (ELF4) was 1.09 fold enrichment (6-mer frequency, TF over GST control) and the binding signal (ELK4) was 1.17 fold enrichment (6-mer frequency, TF over GST control). The binding signal (ETV2) was 1.04 fold enrichment (6-mer frequency, TF over GST control), the binding signal (ELF3) was 1.28 fold enrichment (6-mer frequency, TF over GST control) and the binding signal (CRX) was 1.37 fold enrichment (6-mer frequency, TF over GST control). For the same sequence, the binding signal (ETV1) was 1.01 fold enrichment (6-mer frequency, TF over GST control).
